# RMI-FANCM inh: disruptors of RMI1/RMI2 association with MM2 peptide – biochemical, fluorescence polarization, human, primary screen; RMI core complex with F-MM2 peptide; active compounds read low; 0.58% of 70,000 active; RMI core complex (RMI1/RMI2) binding to FANCM MM2 peptide, human; FP signal (polarization) at 33 µM; AID 1159607, 2016; in the data active = FP signal below about 40
# Numbers without * were called inactive. Shown is part of a subset that was picked to be rich in hits.
SMILES,RMI-FANCM inh
Cc1ccc(C(=O)Nc2sc3c(c2C(N)=O)CCCC3)cc1,87
COc1ccc(Cl)cc1S(=O)(=O)Nc1ccc2c(c1)C(=O)N(C)c1cc(C)ccc1O2,55
CCCN1CCCc2cc(CCNC(=O)COCC)ccc21,27*
COc1ccc(/C=N\N=C2\NC(=O)C(CC(=O)Nc3sc4c(c3C#N)CCCC4)S2)cc1 (configuration not stated),58
CSc1cccc(NC(=O)c2ccc(N3CCCCS3(=O)=O)cc2)c1,53
CC(C)C(Br)C(=O)Nc1ccccc1Cl (configuration not stated),61
Cc1nc(Sc2nc3ccccc3o2)c2c3c(sc2n1)CCCC3,30*
O=C(Nc1sc2ccccc2c(=O)c1-c1cccs1)c1ccc([N+](=O)[O-])cc1,-19*
COc1ccc2c(C)cc(SCC(=O)c3ccc(OC)c(OC)c3)nc2c1,125
Clc1cc(Cl)c2nc(N3CCN(c4ccccc4)CC3)sc2c1,59
Cc1cc2nc(NC(=O)/C=C/c3cccc([N+](=O)[O-])c3)sc2cc1C,72
Nc1ccc(Cl)cc1-c1nc2ccccc2[nH]1,54
O=C(O)C1=CC(=C(c2ccc(O)c(C(=O)O)c2)c2ccc(O)c(C(=O)O)c2)C=CC1=O,-9*
Cc1ccc(C=Nc2sc(C)c(C)c2C#N)s1,62
CN(C)c1ccc(CCCNC(=O)C(=O)NCc2ccc3c(c2)OCO3)cc1,83
COc1cc(NC(=O)c2csc(Nc3ccccc3)n2)cc(OC)c1OC,65
COc1ccc(CC(=O)NCCNC(=O)c2ccc(NC(=O)C(C)C)cc2)cc1,69
COc1ccc(/C=N\Nc2nc(-c3cccs3)cs2)cc1,61
COc1cccc(C(=O)NCC(c2ccc3c(c2)CCCN3C)N2CCOCC2)c1OC (configuration not stated),65
COc1cc(C(=O)NCCCc2nc3ccccc3n2Cc2ccccc2C)cc(OC)c1OC,63
Cc1cc(NC(=O)CCN2C(=O)/C(=C3\SC(=S)N(CCC(=O)Nc4cc(C)on4)C3=O)SC2=S)no1,21*
C=CCN1CCCC1CNC(=O)c1cc2[nH]nnc2cc1OC (configuration not stated),61
COc1ccc(Cl)cc1C(=O)Nc1cc(-c2cccs2)nn1-c1nc(C(C)C)cc(=O)[nH]1,88
CCOC(=O)COc1ccccc1/C=C(/C#N)S(=O)(=O)c1cccs1,62
O=C(Nc1cccc2c1C(=O)c1ccccc1C2=O)c1ccc([N+](=O)[O-])cc1,53
SMILES,RMI-FANCM inh
COc1cc(C(=O)N2CCN(CCN3C(=O)c4cccc5cccc(c45)C3=O)CC2)cc(OC)c1OC,56
O=C(Cc1csc(SCc2ccc(Br)cc2)n1)NCc1ccccn1,27*
CCOC(=O)CCC(=O)OC1C(OC2C(C)C(OC3CC(C)(OC)C(O)C(C)O3)C(C)C(=O)OC(CC)C(C)(O)C(O)C(C)C(=O)C(C)CC2(C)O)OC(C)CC1N(C)C (configuration not stated),63
CN(C)CCN(C(=O)c1ccc(S(=O)(=O)N2CCCCC2)cc1)c1nc2ccc(Br)cc2s1,88
CC1(C)CC(=O)c2sc(NC(=O)Nc3ccccc3)nc2C1,58
CCOC(=O)c1cc(-c2ccc(N)cc2)oc1C,56
Clc1cccnn1,-3*
O=C(Nc1ccc(F)cc1F)c1ccc(Cl)s1,64
CCOC(=O)c1ccc(N=Cc2ccc(OC(=O)c3ccc(F)cc3)c(OC)c2)cc1,60
CCOC(=O)CCC(=O)NCc1ccc2[nH]c3c(c2c1)CCCC3,55
C/C(=N/O)C12CC3CC(CC(C3)C1)C2,58
OC(c1nc2ccccc2[nH]1)C(O)c1nc2ccccc2[nH]1 (configuration not stated),54
O=C(Nc1csc(-c2ccc(Oc3ccc(-c4nc(NC(=O)c5cc(Cl)sc5Cl)cs4)cc3)cc2)n1)c1cc(Cl)sc1Cl,65
O=C(Nc1ccc2c(c1)N(C(=O)c1cccs1)CC2)c1ccccc1F,76
CC(CCC(=O)N/N=C/c1c[nH]c2ccccc12)C1CCC2C3C(O)CC4CC(O)CCC4(C)C3CCC12C (configuration not stated),21*
CN1C(=O)c2cccc(NC(=O)c3ccn(C)n3)c2C1=O,66
COc1cccc(S(=O)(=O)c2cc3cc(Br)ccc3oc2=O)c1,64
Cc1ccc(OCC(=O)Nc2cc(-c3ccco3)nn2-c2nc(C)c(C)c(=O)[nH]2)cc1,42
CC(C)N(Cc1ccccc1)S(=O)(=O)c1ccc(C(=O)N2CCCc3ccccc32)cc1,60
COc1ccc(/C(C)=N\NC2=NCCCN2)cc1,62
COc1ccccc1OCC(=O)NCC1CCN(C(C)C)CC1,72
CN1C(=O)c2cccc(N)c2C1=O,-41*
COCCN1CCCc2ccc(NS(=O)(=O)c3ccc(C(C)(C)C)cc3)cc21,61
O=C(Nc1nc2c(s1)CCc1ccccc1-2)c1nc2ccccc2s1,58
COc1ccc(NC(=O)Cn2c(C)cc(C)c(-c3nc(-c4ccc(F)cc4)no3)c2=O)c(OC)c1,115
SMILES,RMI-FANCM inh
O=C(CCOc1ccccc1)Nc1nnc(-c2cccs2)o1,64
COc1ccc(C(=O)CSc2cc(C)c(C#N)c3nc4ccccc4n23)cc1OC,30*
CCOC(=O)Cc1nc(-c2ccc(Cl)cc2)cs1,56
Cc1sc2nc(SCC(=O)OC(C)(C)C)n(-c3ccccc3)c(=O)c2c1C,73
COC(=O)c1c(NC(=O)C(C)C)sc2c1CCN(Cc1ccccc1)C2,59
O=C(Cc1nc2ccccc2s1)c1ccc(O)cc1O,24*
CC(=O)N1CCc2c(sc(NC(=O)CSc3ccc(Cl)cc3)c2C(N)=O)C1,-4*
COc1cc(/C=N\n2c(C)nc3c(ncn3-c3ccccc3)c2=O)cc(OC)c1OC,86
COc1nn(C)cc1C(=O)Nc1ccc(C(F)(F)F)cc1,57
Cc1ccccc1Cn1c(=O)c2c(N3CCN(C(=O)c4ccco4)CC3)ccnc2n(C)c1=O,65
CCCN1CCCc2cc(CCNS(=O)(=O)c3ccc(C)cc3C)ccc21,126
Cc1ccc2nc(-c3ccc(OCC(=O)N=Nc4c(O)[nH]c5ccccc45)cc3)cc(-c3ccccc3)c2c1,20*
FC(F)(F)c1cccc(N/N=C\c2nc3ccccc3s2)c1,52
CCOc1cccc2sc(NC(=O)Cc3ccc(OC)c(OC)c3)nc12,67
O=C(CSc1ncccn1)Nc1ccccc1C(F)(F)F,60
Cc1ccc(N=C2CSC(=O)N2)cc1,55
Cc1ccc(-c2noc(-c3cccn(CC(=O)Nc4ccc(F)cc4F)c3=O)n2)cc1,95
O=C(C1CC1)N1CCN(Cc2nc(-c3ccc(F)cc3)cs2)CC1,62
Cc1cccc(CN2CCN(C(c3ccccc3)c3ccc(Cl)cc3)CC2)c1 (configuration not stated),66
COCCN1CCCc2ccc(NS(=O)(=O)c3ccccc3Cl)cc21,62
N#C/C(=C/c1ccc(-c2ccc(Cl)c(Cl)c2)o1)C(=O)Nc1ccccc1I,75
CCOc1ccccc1CN1C(=O)C2(SC(NC(C)=O)=NN2C(C)=O)c2cccc(Cl)c21 (configuration not stated),22*
CC(=O)N1CCc2c(sc(NC(=O)c3cc(=O)c4ccccc4o3)c2-c2nc3ccccc3s2)C1,-23
Nc1nc(SCC(=O)NCC2CCCO2)[nH]c(=O)c1NC(=O)c1ccccc1F (configuration not stated),73
CCOC(=O)Cn1c(-c2cccnc2)nc(-c2ccccc2)c1-c1ccccc1,62

# Screening results as filed in PubChem.
